The source of these data is PubChem BioAssay AID1285 (Columbia University Molecular Screening Center, 2008).

The whole screen tested about 190,000 compounds, of which about 1,600 (0.84%) were called active. The entries come from a sample that favours actives as a whole. A number with no mark means an inactive call.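 Rule for the calls: active = inhibition above a set limit, derived from the sample mean plus 3 SD (cut at about 45% in these data); inconclusive = one replicate passes the limit while the other fails; inactive = the rest.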

This experiment can be described thus: inhibitors of APP translation via 5'UTR reporter, primary screen, APP 5'UTR luciferase, SH-SY5Y cells (AID 1285). The settings on record: SH-SY5Y APP 5'UTR-luciferase reporter, luminescence; at 2 µM; hits give high values. A general note: A reporter such as luciferase makes a cellular process visible.
On to `Cc1[nH]c2ccccc2c1C(=O)COC(=O)C(C)C`, for which the inhibition (as a rule, the drop in the measured response relative to a control, in per cent) is -8.5%.

In the case of `Cc1ccc(C(C)C)cc1OCCN1CCCC1`, the inhibition is -3.6%.

`O=C(COc1cc(Cl)c(Cl)cc1Cl)NC(=O)NC1CCCC1`: the inhibition is 45.2% (active).

As to `COC(=O)c1ccc(CSc2nnc(N)s2)o1`, the inhibition was -10.2%.

As to `COc1ccccc1OCCC(=O)OCC(=O)NC(=O)NC(C)(C)C`, the inhibition is -5.5%.

For `COC(=O)C1=C(C)NC(=O)CC1c1ccccc1OC` (stereo not given), the inhibition is -15.8%.

As for `C=CCn1c(SCC(=O)Nc2nc3ccccc3s2)nnc1-c1ccccc1O`, the inhibition was 0.7%.

Turning to `CCN(Cc1ccccc1)S(=O)(=O)c1cc(C(=O)O)ccc1OC`, the inhibition was -51.9%.

`CCCc1nc(SCC(=O)Nc2ccc(S(=O)(=O)N(C)C)cc2)c2ccccc2n1`: the inhibition is -11.7%.

For the compound `COc1ccc(C(=O)Nc2ccccc2C(=O)N/N=C/c2ccccc2OC)cc1`, the inhibition was -8.9%.

Consider `CN1CCC(=NNC(=O)c2ccc(N(Cc3ccc(Cl)cc3)S(C)(=O)=O)cc2)CC1`, for which the inhibition was -0.2%.

Turning to `Cc1c(Cl)c([N+](=O)[O-])nn1Cc1ccc(C(=O)N/N=C\c2cc(Cl)ccc2O)o1`, the inhibition was 68.5% (active).

Turning to `CCOC(=O)c1c(C)[nH]c(C2=NNC(=NC(C)COC)SC2)c1C` (stereo not given), the inhibition was -102%.

In the case of `CC(=O)Nc1ccc(S(=O)(=O)N2CCSCC2)cc1`, the inhibition is 11.7%.

For `COc1ccc(C(=O)Nc2ccc(F)cc2F)cc1`, the inhibition was -131%.

As to `COC(=O)CNC(=O)c1ccccc1F`, the inhibition is -10.5%.

As for `CCNC(=O)CCc1nc(-c2ccc(C(C)(C)C)cc2)no1`, the inhibition is 51.8% (active).

Consider `Cc1nnc(-c2ccc(Oc3ccc(C)c(C)c3)c([N+](=O)[O-])c2)o1`, for which the inhibition was 11.5%.

As for `O=C(COc1cc(Cl)c(Cl)cc1Cl)NCCc1ccccn1`, the inhibition was 1.4%.

In the case of `CCOc1cccc(-n2nnnc2-c2ccc(OC)cc2)c1`, the inhibition is 65.8% (active).

Turning to `C/C(=N\NC(=O)Cc1ccc(Cl)cc1)c1ccccn1`, the inhibition is 58.9% (active).

Consider `COc1cc2c(cc1OC)CN(C(=O)c1cc(=O)c3ccccc3o1)CC2`, for which the inhibition is 13.7%.

Consider `COc1ccccc1NC(=O)C1=C(C)Nc2nc3ccccc3n2C1c1cccs1` (stereo not given), for which the inhibition was 91% (active).

On to `Cc1ccnc(NS(=O)(=O)c2ccc(NC(=O)c3ccc(S(=O)(=O)N4CCOCC4)cc3)cc2)n1`, for which the inhibition is 5.8%.

As to `C[N+]1(CC(O)COc2ccccc2)CCN(C(=O)c2ccc([N+](=O)[O-])cc2)CC1` (stereo not given), the inhibition was 0.3%.
